# Screening data (PubChem)
# Rhodamine autofl = compound autofluorescence in rhodamine spectral region; Rhodamine-region fluorescence, 547/598 nm, Tris buffer; active compounds read high; max dye-equivalent concentration, M; 0.05% of 59,000 active; in the data active means max dye-equivalent concentration above about 11 nM; inconclusive means between about 1.1 nM and that limit
#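 Compound fluorescence in 100 mM Tris, pH 8.0, read after 15 min at room temperature with 547 nm excitation and 598 nm emission. Output is dye-equivalent concentration from an on-plate rhodamine standard series.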
# Fluorescein autfl = compound autofluorescence in fluorescein spectral region; Compound autofluorescence, 480/540 nm, fluorescein-equivalent; active compounds read high; max fluorescein-equivalent concentration, M; 0.91% of 59,000 active; AID 593; in the data active means max fluorescein-equivalent concentration above about 10 nM; inconclusive means between about 1.1 nM and that limit
#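 Fluorescein stocks ranging 3 mM down to 300 nM, plus DMSO blanks, were pinned alongside compounds to build a per-plate standard curve. Buffer: 100 mM Tris, pH 8.0. Incubation 15 min, room temperature; filters 480/540 nm.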
# A647 fluor = compound autofluorescence in A647 spectral region; Compound fluorescence, A647 channel (570/671 nm), Tris buffer; max dye-equivalent concentration, M; 59,000 tested, under 10 active
#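 Fluorescence read (570 nm ex, 671 nm em) after 15 min RT incubation of compounds in 100 mM Tris buffer, pH 8.0; values expressed as dye-equivalent concentration against a six-point A647 standard series on each plate.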
# Resorufin autofl = resorufin region autofluorescence; Compound fluorescence, resorufin region 547/598 nm, buffer; active compounds read high; max dye-equivalent concentration, M; 0.04% of 59,000 active
#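 Dye-equivalent concentration values derive from comparing each well's 547/598 nm fluorescence against resorufin standards included on every plate. Incubation was 15 min at room temperature in 100 mM Tris, pH 8.0.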
# A488 fluor = compound fluoresces in the A488 spectral region. compound autofluorescence, A488 spectral region, dye equivalency; Compound Type: qHTS ECL - MLSMR. max dye equivalency, M. 0.1% of 59,000 active
#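 Readout is A488 dye-equivalent concentration, calibrated by a per-plate six-point Alexa 488 series. Compounds in 100 mM Tris buffer pH 8.0 were incubated 15 min at room temperature. Plates were imaged using 480 nm excitation/540 nm emission filters.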
# Texas Red fluor = compound fluoresces in the Texas Red spectral region | Compound fluorescence, Texas Red channel, 547/618 nm; active compounds read high | max dye-equivalent concentration, M | 0.06% of 59,000 active | AID 587; in the data active means max dye-equivalent concentration above about 10 nM; inconclusive means between about 1.1 nM and that limit
#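 Dye-equivalent concentrations come from scaling compound signal (ex 547, em 618 nm) to six Texas Red standard concentrations run on every plate, after 15 min room-temperature incubation in pH 8.0 Tris (100 mM).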
# Hits are given with their value; . = inactive; ? = inconclusive; ! = not confirmed by another sample. The list is not random: actives were taken first. Their share in the collection is about 0.9%. Unless noted, how the calls were made is not given here.
SMILES,Rhodamine autofl,Fluorescein autfl,A647 fluor,Resorufin autofl,A488 fluor,Texas Red fluor
O=C(O)CCCNc1cc(N2CCC3(CC2)OCCO3)c2noc3c2c1C(=O)c1ccccc1-3,?,1.27e-08M,.,?,.,1.05e-08M
O=c1c(-c2ccccc2)n[nH]c2ccccc12,.,.,.,.,.,.
Cc1cccc(S(=O)(=O)c2c(N)n(Cc3ccco3)c3nc4ccccc4nc23)c1,.,1.7e-08M,.,.,.,.
O=c1nccc(NCc2ccco2)[nH]1,.,?,.,.,.,?
O=c1oc2c(CN3CCCCCC3)c(O)ccc2cc1-c1nc2ccccc2[nH]1,.,2.97e-06M,.,.,1.45e-07M,.
C=CCn1c(=O)/c(=C/c2ccc(O)cc2)s/c1=C(/C#N)c1nnc2n1CCCCC2,.,9.41e-08M,.,.,?,.
CCOC(=O)c1cnc(-n2nc(C)cc2C)nc1NC1CCCCC1,.,?,.,.,.,.
OCc1ccncc1.OCc1ccncc1.[Cl][Pt]([Cl])([Cl])[Cl],.,.,.,.,.,.
O=C(COC(=O)CCc1c[nH]c(=O)[nH]1)Nc1ccccc1,.,1.8e-08M,.,.,.,.
O=C1c2ccccc2-c2n[nH]c3cccc1c23,.,4.73e-08M,.,.,?,.
CN(/N=C\c1ccccc1O)c1ccc2ccccc2n1,.,.,.,.,.,.
CC(=O)C1(C)OC(N)=C(C#N)C(c2ccccc2)C1(C#N)C#N (centres undefined),.,1.08e-08M,.,.,.,.
NNS(=O)(=O)c1cc(C(=O)O)cc(C(=O)O)c1,.,?,.,.,.,.
O=C(/C=C\c1ccc(O)c(O)c1)OCCc1ccccc1,.,?,.,.,.,.
O=C(Nc1cccc(F)c1)N1CC2(CCN(S(=O)(=O)c3ccccc3)CC2)C1,.,.,.,.,.,.
CN1CCCN=C1/C=C\c1cccs1,.,.,.,.,.,.
CN(C)CC[C@H](c1ccc(Cl)cc1)c1ccccn1,.,1.32e-08M!,.,.,.,?
CCCCOC(=O)CSc1nc(N)c(C#N)c(-c2ccc(OCC)cc2)c1C#N,.,.,.,.,.,?
Cc1ccc(C[C@H](Cc2nc3ccccc3[nH]2)c2nc3ccccc3[nH]2)cc1,.,.,.,.,.,.
C[C@]1(c2ccccc2)O[C@@H]2C[C@@H]3[C@@H]4CCC5=CC(=O)C=C[C@@]5(C)[C@]4(F)[C@H](O)C[C@]3(C)[C@@]2(C(=O)CO)O1,.,.,.,.,.,.
CC(c1ccccc1)C1C(C#N)=C(N)SC(N)=C1C#N (centres undefined),.,.,.,.,.,.
CN(C)c1ncc2ncc(=O)n(Cc3cccs3)c2n1,.,.,.,.,.,.
CC1(C)CC(=O)C2=C(C1)N1CCCCC1CC2=O (centres undefined),.,1.54e-08M,.,.,.,.
CCCCOc1ccc(C2C3CN(C(=O)OCC)CC=C3C(C#N)=C(N)C2(C#N)C#N)cc1OC (centres undefined),.,?,.,.,.,.
CC(=O)c1ccc(N2C(=O)C3C(C2=O)C(C(=O)c2ccc(Cl)cc2)N2CCCC32)cc1 (centres undefined),.,1.32e-07M,.,.,?,.
SMILES,Rhodamine autofl,Fluorescein autfl,A647 fluor,Resorufin autofl,A488 fluor,Texas Red fluor
CCOC(=O)N1CCC(Nc2nc3ccccc3n3nnnc23)CC1,.,1.1e-08M,.,.,.,.
CN1Cc2sc(N)c(C#N)c2CC1(C)C,?,3.1e-08M,.,.,?,?
Cc1ccccc1-n1c(=O)cc(N2CCC3(CC2)OCCO3)[nH]c1=O,.,.,.,.,.,.
Cc1cc(C)c2c(=O)[nH]c(=O)n(Cc3ccccc3)c2n1,.,1.3e-08M,.,.,.,.
CCOC(=O)c1cnc(-n2nc(C)cc2C)nc1N(CC)CC,.,1.14e-08M,.,.,.,.
CCCOc1ccc(N)cc1N,.,1.9e-08M,.,.,.,.
COc1ccccc1-c1cncnc1Nc1ccc(F)cc1,.,?,.,.,.,.
O=C(O)c1ccc2c3c(ncnc13)-c1ccccc1C2=O,.,1.4e-08M,.,.,.,?
CN(C)c1ccc(-c2nnc(-c3ccc(S(=O)(=O)C(F)F)cc3)o2)cc1,.,2e-08M,.,.,.,.
CCOn1c(=O)c(-c2ccc(OC)cc2)[n+]([O-])c2ccccc21,.,.,.,.,.,.
COc1ccc(C(=O)N2CCC3(CC2)CN(c2cccc(-c4ccccc4)c2)C3)cc1,.,.,.,.,.,.
Nc1nc(N)nc(CCCCc2nc(N)nc(N)n2)n1,.,.,.,.,.,?
Cc1ccc(-c2cc(-c3nnc(SCC(=O)N(C)CCC#N)n3N)c3ccccc3n2)cc1,.,1.06e-08M,.,.,.,.
CN(C)c1ncc2nc(-c3cccs3)c(=O)n(C3CC3)c2n1,.,1.46e-08M,.,.,.,.
CCOC(=O)C1=C(CSc2nc3c(cc2C#N)CN(C)CC3)OC(N)=C(C#N)C1c1ccccc1 (centres undefined),.,3.37e-08M,.,.,.,.
Cc1ccc(NC(=O)COC(=O)CCc2c[nH]c(=O)[nH]2)cc1,.,?,.,.,.,.
COc1ccc2cc3c(N)c(C(=O)NCc4ccco4)sc3nc2c1,.,2.36e-08M,.,.,.,.
CCOC(=O)COn1c(=O)c(-c2cccs2)[n+]([O-])c2ccccc21,.,1.29e-08M,.,.,.,.
CCNc1ncc2nc(-c3cn(C)c4ccccc34)c(=O)n(-c3ccccc3)c2n1,.,1.1e-08M,.,.,.,.
O=C(CCC1COc2ccccc2O1)Nc1cccnc1 (centres undefined),.,1.7e-08M,.,.,.,.
O=C(c1ccccc1C(=O)N1CCN(c2ccccc2)CC1)N1CCN(c2ccccc2)CC1,.,1.55e-08M,.,.,.,.
CCN(CC(=O)O)C(=O)c1cccnc1,.,.,.,.,.,.
Cc1ccc(C2NC(=O)c3ccccc3N2)s1 (centres undefined),.,.,.,.,.,?
Cc1cc(C(C)(C)C)cc(CNC2CCCCC2)c1O,.,?,.,.,.,.
CCN1C(=O)c2cccc3c(NC(=O)C4CCCCC4)ccc1c23,.,?,.,.,.,.
Cc1nn2cnc3sc4c(c3c2nc1=O)CCCC4,.,1.01e-08M,.,.,.,.
Cc1ccc(N2C(=O)[C@@H]3[C@H](C2=O)C2CCCN2[C@@H]3C(=O)c2ccccc2)cc1 (some centres undefined),.,?,.,.,.,.
CN(C)CCCOc1nn(Cc2ccccc2)c2ccccc12,.,1.94e-08M,.,.,.,.
